ELG1 genotox: qHTS screen for small molecules that induce genotoxicity in human embryonic kidney (HEK293T) cells expressing luciferase-tagged ELG1. AID 504466, 2011. HEK293T ELG1-luciferase reporter, luminescence, 16 h. Potency, µM (series often up to 46 µM), inactives show top-dose activity change, positive = activation, usual class: activators. actives 1.3% (n = 330,000); note: % of control where 0% means no effect; nearly all actives have a fitted effect of over 60% in size
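16 hr compound incubation (37 °C, 5% CO2) of HEK293T cells carrying luciferase-tagged ELG1; luciferase then measured by ONE-Glo luminescence after 30 min at RT.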
FLuc modulator: qHTS profiling assay for firefly luciferase inhibitor/activator using purifed enzyme and Km concentrations of substrates (counterscreen for miR-21 project) | AID 588342, 2011 | purified FLuc, Km substrates, luminescence inhibition | Potency, µM (doses to about 57.5 µM), inactives show at the top dose activity change, negative = inhibition, most hits filed as inhibitors | actives 6.9% (n = 360,000) | Luciferin 4-monooxygenase (Photinus pyralis), P08659;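 note: plate controls were vehicle for no effect and reference inhibitor for full effect; nearly all actives have a fitted effect of over 55% in size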
Target sequence (P08659 whole entry, looked up): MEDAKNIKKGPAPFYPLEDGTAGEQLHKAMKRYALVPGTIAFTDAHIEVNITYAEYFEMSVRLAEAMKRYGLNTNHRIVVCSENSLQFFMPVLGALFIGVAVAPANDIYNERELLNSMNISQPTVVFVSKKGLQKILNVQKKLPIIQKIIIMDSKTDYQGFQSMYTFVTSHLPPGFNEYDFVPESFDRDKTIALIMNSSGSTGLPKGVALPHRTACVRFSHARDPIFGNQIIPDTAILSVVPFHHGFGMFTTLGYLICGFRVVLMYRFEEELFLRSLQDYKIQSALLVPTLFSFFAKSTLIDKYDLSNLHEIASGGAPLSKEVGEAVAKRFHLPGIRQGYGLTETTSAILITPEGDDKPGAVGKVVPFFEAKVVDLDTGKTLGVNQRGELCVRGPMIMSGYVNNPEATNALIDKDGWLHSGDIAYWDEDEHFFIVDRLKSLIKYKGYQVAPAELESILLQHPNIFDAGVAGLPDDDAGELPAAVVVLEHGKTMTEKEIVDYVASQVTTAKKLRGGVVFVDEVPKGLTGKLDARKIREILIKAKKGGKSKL
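Purified P. pyralis luciferase, 10 nM final, with Km-level 10 uM D-luciferin and 10 uM ATP in 50 mM Tris acetate pH 7.5, 10 mM Mg acetate, 0.01% Tween-20, 0.05% BSA; 6-point qHTS titration about 60 µM downward; luminescence read.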
NPC1 promoter act: qHTS Assay for NPC1 Promoter Activators. Potency, µM (titrated, usually from 9.22 µM), for inactives: top-dose activation, hits mostly activators. actives 2.4% (n = 320,000). AID 485313, 2010. Huh7 NPC1 promoter luciferase reporter, 24 h; note: % of control where 0% means no effect; nearly all actives have a fitted effect of over 60% in size
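Huh7 reporter cells (NPC1 promoter driving luciferase) are dosed with compound for 24 h at 37 °C, 5% CO2; luciferase detection reagent is then added and luminescence measured after 10 min at ambient temperature.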
uPA generation: qHTS for Inhibitors of Cell Surface uPA Generation | actives 0.31% (n = 330,000) | cell surface uPA generation assay, qHTS | Potency, µM (doses to about 38.3 µM), for inactives: at the highest dose activity change, negative = inhibition, hits mostly inhibitors; active = well fitted inhibition curve with a large enough effect; inconclusive = small, poorly fitted or top-dose-only effect; inactive = no such curve, though single readings can be large or run the other way; tested in mouse RAW 264.7 cells; note: % is set by controls: 0 for no effect and ±100 for the full control effect; nearly all actives have a fitted effect of over 55% in size
Rab9 promoter act: qHTS Assay for Rab9 Promoter Activators; AID 485297, 2010; actives 2.8% (n = 320,000); Potency, µM (titrated, usually from 9.22 µM), for inactives: at the top dose activation, negative = inhibition, hits mostly activators; Huh7 Rab9 promoter-luciferase reporter, luminescence, 24 h; note: % of control where 0% means no effect; nearly all actives have a fitted effect of over 60% in size
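Luminescence read-out: Huh7 cells stably expressing Rab9-luciferase, treated 24 h with compound at 37 °C, then lysed with luciferase reagent for 10 min at ambient before reading.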
SMN2 splice up: qHTS Assay for Enhancers of SMN2 Splice Variant Expression; AID 1458, 2008; actives 2.8% (n = 210,000); HEK293 SMN2-luciferase splicing reporter, luminescence, 30-36 h; Potency, µM (series often up to 46.1 µM), for the others: at the top dose activity change, positive = activation, hits mostly activators; note: % of control where 0% means no effect; nearly all actives have a fitted effect of over 55% in size
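qHTS luciferase splicing reporter: luminescence rises when SMN2 exon 7 is included in transfected HEK293 cells. Compound exposure lasted 30-36 h at 37C, with 4.5 mM final sodium butyrate as control, followed by a ONE-Glo read.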
Active calls of the source: *; ? = inconclusive; · = not tested or not shown. Sampled rows, rich in hits. Any-hit rate of the full collection: about 7.3%. Unless noted, calls come from the whole dose curve; as a rule, active = well fitted curve in the direction sought with a large enough effect; inconclusive = small, poorly fitted or top-dose-only effect, or another doubt; inactive = no such curve, though single readings can be large; an effect the other way counts as inactive or inconclusive. Potency is the fitted concentration of half-maximal effect.

SMILES	ELG1 genotox	FLuc modulator	NPC1 promoter act	uPA generation	Rab9 promoter act	SMN2 splice up
O=C(CSc1nncc2ccccc12)Nc1ccccc1	0%	17µM*	-1%	1%	0%	·
CCCCCCCCNc1ncnc2ccccc12	0%	-15%	-25%	-24%	-28%	-100%
CCn1c(C(=O)NCCc2ccc(S(N)(=O)=O)cc2)cc2sc(Cl)cc21	·	-8%	·	·	·	-1%
NS(=O)(=O)c1ccc(N=Nc2ccc(O)c3ncccc23)cc1	?	?	-40%	?	-32%	·
O=C(CCC(=O)c1cccs1)OCC(=O)c1ccccc1	-2%	·	·	3%	·	·
Cc1cccc(-n2ncc3c(NC(C)C)ncnc32)c1	2.6µM*	2.4µM*	3.2µM*	?	0.89µM*	3.5µM*
CN1CCN(c2ccc(-c3ccc4ccccc4n3)cc2)CC1	-16%	0.12µM*	-34%	-11%	-39%	-65%
CCOc1ccc2nc(NC(=O)CSC3=NCCS3)sc2c1	?	15µM*	?	-12%	?	6%
C=CCc1cc(/C=C/c2nc(O)c([N+](=O)[O-])c(=O)[nH]2)cc(OC)c1O	-1%	17µM*	-2%	-2%	-3%	9%
Cc1ccc(S(=O)(=O)c2cn(CC(=O)Nc3ccc4c(c3)OCO4)c3ccc(C)cc3c2=O)cc1	·	-6%	·	·	·	12%
O=C(CCn1cnc2ccccc21)N/N=C/c1ccc(O)cc1	1%	?	0%	-2%	-5%	-13%
Fc1ccccc1COc1ccc(C(=S)N2CCCC2)cc1	?	17µM*	?	-17%	?	·
Cc1cc(C)nc(N/N=C/c2cc(Br)ccc2O)n1	?	8.5µM*	-6%	1%	-7%	·
Cn1cccc1/C=N/n1cnnc1	-1%	0%	0%	1%	-4%	22µM*
Clc1ccc2oc(-c3cccnc3)nc2c1	9%	15µM*	?	-6%	?	-2%
Cc1cc(C(=O)CSc2n[nH]c(-c3ccccc3F)n2)c(C)n1Cc1cccs1	-5%	17µM*	0%	-3%	-5%	-8%
COc1ccc(NC(=O)COC(=O)CCCOc2ccc(Cl)cc2Cl)cc1Cl	8%	15µM*	-3%	1%	2%	8%
O=C(NCCc1ccc(Cl)cc1)c1ccc(Cn2c(=O)c3cccn3c3cccnc32)cc1	·	-7%	·	·	·	·
CCc1ccc(C(=O)NNC(=S)Nc2ccc(S(N)(=O)=O)cc2)s1	4%	17µM*	-2%	2%	-1%	·
COc1ccc(NC(=O)c2ccc(NC3=NC4CS(=O)(=O)CC4S3)cc2)cc1 (configuration not stated)	1%	1%	0%	8%	-5%	·
C#Cc1ccc2c(c1)COc1c3ccccc3nn1-2	·	·	·	13µM*	·	·
CC(C)Oc1ccc(CNC(=O)CCCN2C(=O)c3cccnc3Oc3ccc(Cl)cc32)cc1	·	0%	·	·	·	·
O=C(CSc1ccccn1)c1ccc(F)cc1	?	19µM*	?	-5%	?	23%
CC(=O)c1cccc(NC(=O)CSc2nc3c(=O)n(C)c(=O)n(C)c3n2C)c1	·	-2%	·	·	·	·
CCC(=O)C1=C(c2ccc(Cl)cc2)N(C(=O)CC)n2c(C)nnc2S1	·	-7%	·	·	·	·
SMILES	ELG1 genotox	FLuc modulator	NPC1 promoter act	uPA generation	Rab9 promoter act	SMN2 splice up
COc1ccc(/C=N/NC(=O)c2ccc(COc3cccc4cccnc34)cc2)cc1OC	-12%	?	1%	12%	1%	-12%
O=C(O)c1ccc(N=NN2CCCCC2)cc1	?	11µM*	?	2%	1.3µM*	26%
O=C(CN1C(=O)c2ccccc2C1=O)NCc1ccccn1	3%	-1%	-2%	-1%	4%	-29%
CCCCOc1ccc(C(=O)N2CCN(CCc3ccccn3)CC2)cc1	·	-5%	·	·	·	·
Cc1ccc(C(=O)NNC(=O)c2ccccc2)cc1S(=O)(=O)N1CCCCC1	3%	21µM*	0%	-21%	-5%	·
O=C(O)CCC(=O)NNC(=O)CCC(=O)Nc1ccccc1	-8%	1%	3%	-1%	-2%	10%
COc1cccc(Nc2nc(N)nc(CCl)n2)c1	-7%	21µM*	-41%	-13%	-50%	·
Cc1ccc(S(=O)(=O)NCC(c2ccc(N(C)C)cc2)N2CCc3ccccc32)cc1 (configuration not stated)	·	3%	·	·	·	·
O=C(Nc1ccccc1)OCCCc1ccccc1	-27%	19µM*	?	-6%	?	?
Cc1cc(NC(=O)c2ccc(Cn3nc(C)c(Br)c3C)o2)no1	5%	-1%	-4%	1%	1%	20µM*
COc1ccc(/C=N/NC(=O)c2nc(-c3ccccc3)n(-c3ccccc3)n2)c(O)c1	?	?	-21%	-8%	-20%	-108%
Cc1ccc(C(=O)CC(=O)c2cccc(F)c2)c(O)c1	?	12µM*	6%	0%	14%	-41%
CCN=c1scc(-c2cccs2)n1/N=C/c1cc(OC)ccc1O	?	2.4µM*	2µM*	-3%	?	?
O=C(c1cc2c(s1)-c1ccccc1OC2)N1CCc2ccccc2C1	17%	?	11%	3%	21%	20µM*
Cc1ccc(C2=NN(S(C)(=O)=O)C(c3ccc4c(c3)OCO4)C2)cc1 (configuration not stated)	5.2µM*	1.7µM*	3.5µM*	-2%	2.5µM*	18µM*
CCCC(=O)OCC(=O)Nc1ccc2[nH]c(=O)[nH]c2c1	2%	-2%	-3%	-19%	-5%	9%
O=C(/C(=C(\O)c1ccccc1)c1nc2ccccc2[nH]1)c1ccccc1	-9%	0%	-5%	1%	19%	·
c1ccc(-c2cn(CC3CCCCC3)nn2)cc1	?	15µM*	3.5µM*	-19%	2.2µM*	·
O=C(NNc1c2ccccc2nc2ccccc12)c1ccc(O)cc1O	-1%	13µM*	-1%	6%	-3%	-3%
Cc1ccccc1CN1C[C@@H]2C[C@@H](c3cnc(N4CCOCC4)s3)N3CCC[C@@]23C1=O	-8%	-3%	-4%	4%	-32%	16µM*
CC1CCCN(C(=O)COc2ccc(-c3ccccc3)cc2)C1 (configuration not stated)	7%	?	1%	5%	16%	14%

Screening results deposited in PubChem BioAssay by National Center for Advancing Translational Sciences (NCATS).
